High-throughput results from PubChem BioAssay.
TGFb SMAD3 inh: qHTS for Inhibitors of TGF-b; HepG2 CAGA-GFP TGF-b/SMAD3 reporter, GFP fluorescence, 18 h; TGF-beta stimulated, 500 pg/mL final; Potency, µM (highest dose often 46.1 µM), usual class: inhibitors; 410,000 tested, 1.2% active; AID 588855, 2011; also: nearly all actives have a fitted effect of over 65% in size
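Cell-based qHTS in HEPG2 carrying a CAGA-GFP Smad reporter; compounds added before 500 pg/mL final TGF-beta, 18 h incubation at 37 degrees C, GFP fluorescence quantified per cell by imaging cytometry.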
S2 tox: Viability Counterscreen for Primary qHTS for Inhibitors of ATXN expression | S2 cells (HEK-293 line with an ATXN2-luciferase reporter) viability, CellTiter-Fluor protease fluorescence, 24 h | Potency, µM (highest dose often 56.7 µM), actives largely listed as cytotoxic | 400,000 tested, 0.49% active | AID 651635, 2014; also: nearly all actives have a fitted effect of over 40% in size
ATXN2 expr inh: Primary qHTS for Inhibitors of ATXN expression | HEK-293 ATXN2-luciferase reporter, luminescence, 24 h | Potency, µM (series often up to 57 µM), usual class: inhibitors | 360,000 tested, 0.72% active | AID 1745845, 2022; also: nearly all actives have a fitted effect of over 55% in size
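qHTS (up to 57 uM final) was run with 24 h compound exposure of reporter cells at 37 °C. Each well was multiplexed: SteadyGlo luminescence measured ATXN2-luciferase expression after a fluorogenic Gly-Phe-AFC viability readout (25 uM final).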
HepG2 viability: qHTS for Inhibitors of TGF-b: Cytotox Counterscreen; HepG2 CAGA-GFP viability, ATP luminescence, 18 h; Potency, µM (doses to about 46.1 µM), usual class: cytotoxic; 410,000 tested, 0.76% active; AID 588856, 2011
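HepG2 CAGA-GFP cells (1000/well, DMEM with 1% FBS) received compound, then TGF-beta at 500 pg/mL final, and were incubated 18 hours at 37 degrees C. Viability was read by CellTiter-Glo luminescence. Media-only wells were set as complete cell-killing and DMSO as no toxicity.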
uPA generation: qHTS for Inhibitors of Cell Surface uPA Generation. 330,000 tested, 0.31% active. Potency, µM (highest dose often 38.3 µM), usual class: inhibitors. cell surface uPA generation assay, qHTS; active = well fitted inhibition curve with a large enough effect; inconclusive = small, poorly fitted or top-dose-only effect; inactive = no such curve, though single readings can be large or run the other way; tested in mouse RAW 264.7 cells; also: nearly all actives have a fitted effect of over 55% in size
Giardia kill: Small Molecules that selectively kill Giardia lamblia: qHTS; Giardia lamblia trophozoite viability; AID 540267, 2011; activity change, % at 7.66 µM, hits read low; 340,000 tested, 0.15% active; in the data active = activity change below about -80%; inconclusive = between about -30% and that limit;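 also: parasites exposed to compound for two days anaerobically before the ATP read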
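Killing of trophozoites was scored by loss of ATP luminescence after a 48 hrs anaerobic exposure to compounds at 37 deg C, using 100 cells per well.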
Hits are given with their value; 0 = inactive; ? = inconclusive; - = no result given; ! = not confirmed by another sample. Shown are actives, neighbours in structure and some others; about 2.6% of the full set was active somewhere. Unless noted, calls follow the shape of the dose curve; as a rule, active = well fitted curve in the direction sought with a large enough effect; inconclusive = small, poorly fitted or top-dose-only effect, or another doubt; inactive = no such curve, though single readings can be large; an effect the other way counts as inactive or inconclusive.

SMILES	TGFb SMAD3 inh	S2 tox	ATXN2 expr inh	HepG2 viability	uPA generation	Giardia kill
CCN(Cc1ccccc1)S(=O)(=O)c1ccc(C(=O)Nc2nnc(C3CC3)o2)cc1	0	0	20µM	0	3.55µM	0
CC(=O)NC(CC(=O)NNC(=O)C(C)Oc1ccccc1F)c1ccccc1 (stereo not given)	0	0	0	0	0	0
CCc1cccc(C)c1Nc1c(-c2ccc(F)cc2)nc2sccn12	?	-	-	0	-	-
CCOC(=O)C1=C(C)N=c2s/c(=C\c3cccc(OCC(=O)O)c3)c(=O)n2C1c1ccccc1OC (stereo not given)	0	0	0	0	0	0
OC[C@H]1O[C@@H](n2cnc3c2NC=NC[C@@H]3O)C[C@H]1O	-	-	0	-	-	-
CN(/N=C/c1cc(Br)cc(Br)c1O)c1cccc(C(F)(F)F)n1	?	-	?	3.16µM	0	0
Cc1cc(OCc2cc(C(=O)NC(C)c3c(C)nn(C)c3C)no2)cc(C)c1Cl (stereo not given)	11.2µM	0	?	0	0	0
CN(Cc1ccccc1)c1ccc(/C=C/c2nc3ccccc3s2)cc1	?	-	-	0	-	-
COc1ccccc1Nc1cc2cc(Br)ccc2c(=O)[nH]1	?	0	0	0	3.2µM	0
CC1=NN(C(=O)c2ccc(Br)cc2)C(O)(C(F)(F)OC(F)(F)F)C1 (stereo not given)	15.8µM	0	0	0	0	0
O=c1[nH]c(=S)c2n[nH]nc2[nH]1	0	-	-	0	-	-
COc1ccc(N2CCN(C(=S)Nc3ccc(C)cc3C)CC2)cc1	0	0	0	6.3µM	0	0
COc1ccc(-c2cc(C(F)(F)F)nc(S(C)(=O)=O)n2)cc1	3.5µM	18µM	?	0	0	0
COC(=O)c1sccc1S(=O)(=O)N1CCC(n2c(CC3CCCC3)nc3cccnc32)CC1	-	0	-	-	-	-
CCNc1ccc(Br)cc(C(=O)/C=C/c2ccc(Cl)cc2)c1=O	0	-	22µM	0	0	0
CCCNC(=O)c1cc2c(c(-c3cccc(-c4ccc(F)cc4)c3)n1)[C@@H](CCO)N(S(=O)C(C)(C)C)C2 (stereo not given in full)	15.8µM	?	?	0	-	-
O=C(O)CSCC(=O)Nc1ccc(Cl)cc1C(F)(F)F	0	0	0	0	0	0
O=C(Nc1cccc(C(F)(F)F)c1)Nc1ccc2snnc2c1	7.08µM	0	?	0	-	-
Cc1ccc2nc(NC(=O)c3ccc(-c4nc5ccccc5s4)s3)sc2c1	?	0	0	0	0	0
Cc1ncc2c(c1CNS(=O)(=O)N(C)C)CCN(C(=O)/C=C/c1ccccc1Cl)C2	-	0	-	-	-	-
COc1ccccc1N1CCN(S(=O)(=O)CCNC(=O)Cc2ccc(Cl)cc2)CC1	?	-	-	0	-	-
Cc1ccnc(NS(=O)(=O)c2ccc(NC(=O)c3ccc([N+](=O)[O-])s3)cc2)n1	?	0	?	11µM	0	0
CC1CC(=O)NN=C1c1ccc(NCC(C)(C)NCC(O)COc2cc(Cl)ccc2C#N)cc1 (stereo not given)	-	0	0	-	-	-
CCOC(=O)c1ccc(NC(=O)CN2C(=O)C(C)(C)c3ccccc32)cc1	0	?	0	0	-	-
CCCCC(=O)NC(=S)Nc1ccccc1N1CCCCC1	?	0	0	0	0	0
SMILES	TGFb SMAD3 inh	S2 tox	ATXN2 expr inh	HepG2 viability	uPA generation	Giardia kill
O=C(NCc1ccco1)c1ccc(Cn2c(SCc3ccccc3F)nc3cccnc32)cc1	13µM	-	-	0	-	-
CCC(CC)NC(=O)Nc1cccc(C)c1C	0	0	-	0	0	0
COc1ccc(/C=C2\CCc3c2nc2ccccc2c3C(=O)O)cc1OC	0	-	-	0	3.55µM	?
CN(C)c1ccc(/C=C/c2nc3ccccc3s2)cc1	12.6µM!	-	?	0	0	?
CCN(CCCNC(=O)c1cc2cc3ccc(OC)cc3nc2s1)c1cccc(C)c1	12.6µM	-	0	12.6µM	-	-
COCC(C)n1c(C)cc(C(=O)COC(=O)c2cccn2C)c1C (stereo not given)	0	0	18µM	0	?	0
C=CS(=O)(=O)c1ccc(Oc2ccc(S(=O)(=O)C=C)cc2)cc1	0	5µM	8.9µM	3.2µM	0	0
CCCc1oc2ccc(NS(=O)(=O)c3ccc(OCC)cc3)cc2c1C(=O)OCC	?	-	-	0	-	-
Cc1ccccc1CS(=O)(=O)c1ncc(Cl)c(C(=O)Nc2nnc(C(C)C)s2)n1	?	-	-	0	-	-
CN1CCN(C(=O)CCN2C(=O)/C(=C/c3cccc(Br)c3)SC2=S)CC1	17.8µM	?	0	0	0	0
CC(C)(C)OC(=O)N[C@H]1CCCCCC=C[C@@H]2C[C@@]2(C(=O)NS(=O)(=O)C2CC2)NC(=O)[C@@H]2C[C@@H](OC(=O)N3Cc4cccc(F)c4C3)CN2C1=O	-	-	0	-	-	-
FC(F)(F)c1nc(-c2cccs2)ncc1-c1nnnn1-c1ccc(Cl)cc1	0	?	22.4µM	0	0	0
O=C1[C@H](Cc2ccccc2)NCC=CC[C@H](c2ccc(Cl)cc2)N1Cc1ccccc1	18µM	?	?	0	0	0
COc1cc(NC(=O)c2cnc(N)o2)cc(C(=O)Nc2cccc(C(F)(F)F)c2)c1	?	20µM	?	0	0	0
Cc1nc2cc(NC(=O)[C@@H]3C[C@@H](Sc4ccccn4)CN3Cc3ccccc3F)ccc2s1	-	0	-	-	-	-
Cc1cc(C)c(S(=O)(=O)/N=C2\C=C(Nc3ccc(C(=O)O)cc3)C(=O)c3ccccc32)c(C)c1	?	?	28.2µM	15.8µM	0	0
CCN(CC)c1ccc(C(=C2C=CC(=[N+](CC)CC)C=C2)c2ccc(N(CC)CC)cc2)cc1	2.24µM	-	?	11.2µM	?	0
O=C(Nc1cccc(-c2nc3ccccc3[nH]2)c1)c1cccc(NC(=O)c2ccco2)c1	?	32µM	?	0	-	0
CN(C)CCNC(=O)C1CCN(Cc2cc3ccccc3n2Cc2ccccc2)CC1	?	-	22.4µM	11.2µM	-	-
Cc1ccccc1CSCC(=O)NCCSc1ccccn1	0	0	0	0	0	0
Cc1ccc2ncc(C)c(/C=C/c3ccc(N(C)C)cc3)c2c1	?	-	-	0	-	-
CC(C)C(=O)N(Cc1ccc(F)cc1)Cc1nc2ccccc2c(=O)[nH]1	0	0	0	20µM	0	0
CCN1C/C(=C/c2cccc([N+](=O)[O-])c2)C(=O)/C(=C/c2cccc([N+](=O)[O-])c2)C1	?	3.98µM	3.16µM	0	0	0
O=C(NCCN1CCC(n2c(=O)[nH]c3ccccc32)CC1)c1ccc(Cl)c(Cl)c1	-	?	17.8µM	-	-	-
